Screens: PubChem, NMMLSC
In the library only some 2.9% were active in any assay of this set; here they are far more common.
MEKK3 PB1 HTS: MEKK3-MEK5 PB1 interaction, increase or decrease | Q99759 | binding response (% of control), % at 10 µM | hit rate 1.4% among 290,000 | bead-based flow cytometry, Alexa488-MEK5 binding to MEKK3; actives lie on both sides; 0 = blocked by unlabeled MEK5, 100 = vehicle;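 active means binding response more than 3 SD above or below the average of its plate-row segment, actives on both sides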;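 further: Alexa488 bead fluorescence after subtracting the streptavidin-only scavenger bead signal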
MEKK2wt PB1 HTS: raises or lowers MEK5 binding to wildtype human MEKK2 PB1 domain. Q9Y2U5. bead flow cytometry, Alexa488-MEK5 binding to MEKK2 WT; actives lie on both sides. hit rate 1.1% among 290,000. binding response (% of control), % at 10 µM; in the data active means binding response below about 67% or above about 130%
GRK2 aptamer HTS: human GRK2 inhibition via aptamer displacement; inhibition of aptamer binding, % at 10 µM; hit rate 0.59% among 330,000; P25098; AID 488847; bead flow cytometry, FAM-aptamer displacement from GRK2;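 active means inhibition of aptamer binding above 40%, roughly 3 SD of noise, on plates passing a quality check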;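 further: median bead fluorescence of bound FAM aptamer so fluorescent compounds give negative values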
MEKK2 mut-MEK5: signal of MEK5 binding to mutant human MEKK2 PB1 domain. bead flow cytometry, Alexa488-MEK5 binding to MEKK2 mutant. percent response, % at 10 µM. hit rate 0.35% among 290,000. AID 1530; in the data active means percent response above about 24%, passing the limit was not always enough
B2AR ag: agonists of human beta-2 adrenergic receptor inducing internalization; Am2.2-beta2AR cells, FAP receptor internalization, flow cytometry; response, % (concentration not given with the values); hit rate 0.43% among 340,000; AID 504454;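 active means response above a set limit, near 3 SD of response in nonfluorescent compounds, cut at about 42% in these data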
Target sequence (P07550 whole entry, looked up): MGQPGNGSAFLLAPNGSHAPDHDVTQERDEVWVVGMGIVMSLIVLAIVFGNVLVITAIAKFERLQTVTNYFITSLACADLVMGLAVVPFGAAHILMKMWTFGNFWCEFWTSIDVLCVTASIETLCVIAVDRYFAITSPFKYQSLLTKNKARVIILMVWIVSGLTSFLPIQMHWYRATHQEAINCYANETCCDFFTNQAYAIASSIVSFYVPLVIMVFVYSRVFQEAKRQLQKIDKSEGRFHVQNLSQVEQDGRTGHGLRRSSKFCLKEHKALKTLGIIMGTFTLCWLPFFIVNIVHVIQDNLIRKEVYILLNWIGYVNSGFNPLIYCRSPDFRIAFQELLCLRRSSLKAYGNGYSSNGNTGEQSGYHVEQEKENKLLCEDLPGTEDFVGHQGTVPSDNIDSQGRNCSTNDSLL
GRK2 inh confirm: confirmation of human GRK2 inhibitors displacing RNA aptamer; shares compounds with GRK2 aptamer HTS; bead-bound GRK2, FAM-aptamer displacement, flow cytometry; aptamer displacement, % at 10 µM; hit rate 4% among 2,000;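 active means aptamer displacement above 40%, near three times the noise of non-fluorescent compounds, on plates passing quality checks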;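 further: negative values mostly reflect intrinsic compound fluorescence rather than true enhancement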
Aptamer quench SP: aptamer fluorescence quenching in GRK2 counter-screen. shares compounds with GRK2 aptamer HTS. Carboxyfluorescein RNA aptamer on beads, flow cytometry quenching; hits give low values. fluorescence response (% of DMSO), % at 10 µM. 2,000 tested, under 10 active. AID 504580;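 active means compounds that quench the bead-bound fluorescent RNA probe, cutting fluorescence to under half of the solvent control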;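 further: counterscreen run without GRK2 so only probe quenching by compound is measured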
GRK2 CP2: human GRK2 inhibition confirmation, cherry pick 2; shares compounds with GRK2 aptamer HTS; bead-bound GRK2, FAM-aptamer displacement, flow cytometry; inhibition of aptamer binding, % at 10 µM; 360 tested, under 10 active;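 active means inhibition of aptamer binding above 40%, about triple the noise seen with nonglowing compounds, on plates passing quality control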;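 further: negative values mostly come from compounds that fluoresce themselves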
FAM quench CP2: quenches fluorescent RNA aptamer, GRK2 hit artifact; shares compounds with GRK2 aptamer HTS; carboxyfluorescein RNA aptamer beads, flow cytometry quenching; hits give low values; fluorescence response vs DMSO, % at 10 µM; 360 tested, under 10 active; AID 588494;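 active means response vs DMSO under 50%, meaning signal dropped by over half, treated as fluorescence quencher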;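 further: labelled aptamer on streptavidin beads without GRK2 as a quench counter-screen; 100% = bead fluorescence of DMSO wells and lower means quenching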
The depositor's hits bear a star; i = inactive; x = no result shown.

SMILES | MEKK3 PB1 HTS | MEKK2wt PB1 HTS | GRK2 aptamer HTS | MEKK2 mut-MEK5 | B2AR ag | GRK2 inh confirm | Aptamer quench SP | others
CN1CCCC(CC2Oc3ccccc3Sc3ccccc32)C1 (configuration not stated) | 120.0 | 120.0 | 44.0* | 0.0 | x | x | x | GRK2 CP2=-8.8;FAM quench CP2=101.0
CCC(C)(C)NC(=O)CN(Cc1cccs1)C(=O)C(=O)Nc1ccc2c(c1)OCCO2 | 78.0 | 78.0 | 74.0* | -8.0 | 5.7 | 2.5 | 88.0
O=C1C2C(c3cccc(/C=C/c4ccccc4)c3)CC=CC2C(c2ccc(C(F)(F)F)cc2)N1Cc1ccccc1 (configuration not stated) | 88.0 | 95.0 | 0.0 | -1.0 | 8.6 | 0.1 | 103.3
COc1ccc(CNC(=O)C2CC=CCC2C(=O)O)cc1OC (configuration not stated) | 93.0 | 96.0 | 0.0 | -6.0 | -1.7 | x | x | GRK2 CP2=i;FAM quench CP2=103.0
CCC1CCCCN1Cc1nc2c(c(=O)n(C)c(=O)n2C)n1CCCc1ccccc1 (configuration not stated) | 104.0 | 110.0 | 2.0 | 12.0 | 4.8 | -1.5 | 103.7
O=C(COC(=O)Cc1ccc(-c2ccccc2)cc1)NCc1ccccc1 | 98.0 | 97.0 | 0.0 | 2.0 | -1.8 | -2.9 | 79.4
COc1ccccc1C(=O)Nc1c2c(nn1-c1ccc(Cl)cc1)CS(=O)(=O)C2 | 105.0 | 107.0 | 44.0* | 8.0 | 4.8 | x | x | GRK2 CP2=-17.7;FAM quench CP2=101.0
O=C(c1ccc2nc(-c3ccco3)c(-c3ccco3)nc2c1)N1CCN(c2ncccn2)CC1 | 95.0 | 88.0 | 45.0* | -8.0 | -1.3 | 2.5 | 94.3
CCN1C(N(C)C)=NC[C@@H]1Cc1ccccc1 | x | x | 73.0* | x | 0.9 | -0.6 | 103.8
COc1cc(C(=O)/C=C/c2cccnc2)c([N+](=O)[O-])cc1OC | x | x | 0.0 | x | 7.3 | x | x
O=C(NCc1cccs1)C1(S(=O)(=O)c2ccccc2)CC=CC1 | 97.0 | 89.0 | 0.0 | -9.0 | -0.5 | x | x | GRK2 CP2=6.0;FAM quench CP2=97.0
COc1cccc(-n2c(SCC(=O)O)nnc2-c2cccnc2)c1 | 98.0 | 97.0 | 62.0* | -4.0 | -3.3 | 4.8 | 101.8
N#CC1=C(N)OC2=C(C(=O)CC(c3ccccc3)C2)C1c1ccc2c(c1)OCO2 (configuration not stated) | 99.0 | 97.0 | 0.0 | -1.0 | -0.5 | x | x
CCOc1ccc(NC(=O)C2CC(=O)N(c3ccccc3F)C2)cc1 (configuration not stated) | 102.0 | 104.0 | 2.0 | 4.0 | 1.8 | x | x
Cc1ccc(/C=C/C(=O)NCCc2c[nH]c3ccccc23)o1 | 102.0 | 98.0 | 94.0* | -2.0 | 5.8 | -0.1 | 100.6
CC1(c2ccc3ccccc3c2)NC(=O)N(CC(=O)O)C1=O (configuration not stated) | 98.0 | 97.0 | 47.0* | -7.0 | 1.0 | -3.1 | 98.9
O=C(Cn1c(NCCO)nc2ccccc21)NCC1CCCO1 (configuration not stated) | 104.0 | 108.0 | 100.0* | 6.0 | -0.3 | -1.6 | 94.8
CCOC(=O)c1ccc2nc(NC(=O)C(C)C)sc2c1 | 105.0 | 107.0 | 62.0* | 12.0 | -10.0 | -0.8 | 97.4
Cn1ccc2cc3c(cc21)CCN3C(=O)Nc1cccnc1 | x | x | 57.0* | x | 7.2 | -12.8 | 72.5
CN(C)CCCSc1nc(-c2ccccc2)nc2c1CCC2 | 122.0 | 115.0 | 0.0 | 2.0 | 1.6 | x | x
CN(Cc1ccco1)c1ncnc2ccc(-c3ccc4c(ccn4C)c3)cc12 | x | x | 0.0 | x | 21.6 | x | x
CC(CNc1nc2ccccc2n2cnnc12)c1ccccc1 (configuration not stated) | 103.0 | 104.0 | 42.0* | 5.0 | -7.3 | -2.9 | 103.0
COc1cccc(C2=NO[C@@H]3C(=O)N(c4ccc5c(c4)OCCO5)C(=O)[C@H]23)c1OC | 99.0 | 98.0 | 3.0 | 0.0 | -3.0 | x | x | GRK2 CP2=1.1;FAM quench CP2=102.0
CCCCC(=O)Nc1ccc(C(=O)NNC(=O)c2ccco2)cc1 | 103.0 | 98.0 | 65.0* | 1.0 | 14.4 | -0.2 | 92.6
CCN(CC(=O)Nc1ccc(N2CCOCC2)cc1)C(=O)Cc1ccccc1 | x | x | 10.0 | x | -0.3 | x | x
SMILES | MEKK3 PB1 HTS | MEKK2wt PB1 HTS | GRK2 aptamer HTS | MEKK2 mut-MEK5 | B2AR ag | GRK2 inh confirm | Aptamer quench SP | others
CC(C)NC(=S)N/N=C/c1c[nH]c2ccccc12 | 103.0 | 100.0 | 1.0 | -2.0 | 2.7 | x | x
Nc1ccc(O)c2c1C(=O)c1ccccc1C2=O | 93.0 | 88.0 | 41.0* | 4.0 | 0.3 | 0.8 | 93.5
CC(C)CNC(=O)CSc1nc2nn(-c3ccccc3)c(=O)c-2c2n1CCCCC2 | 111.0 | 99.0 | 39.0 | 0.0 | -15.7 | -4.2 | 99.1
CN(C)CCCN(C(=O)c1ccco1)c1nc2ccc(Br)cc2s1 | 106.0 | 135.0 | 0.0 | 17.0 | 17.7 | x | x
CCCn1c(O)c(/C=C2\C=NN=C2c2ccccc2)sc1=S | 99.0 | 88.0 | 8.0 | -2.0 | -10.0 | x | x
Cn1cccc1C(=O)NCc1ccc(S(N)(=O)=O)cc1 | 102.0 | 100.0 | 0.0 | -3.0 | -0.8 | x | x
CCOC(=O)C1=C(COC(=O)c2ccco2)NC(=O)NC1CC (configuration not stated) | x | x | 83.0* | x | 3.3 | -2.2 | 100.7
O=C(CNc1ccccc1F)Nc1cc(S(=O)(=O)N2CCCCC2)ccc1Cl | x | x | 52.0* | x | -7.7 | 3.1 | 93.1
CCSc1nnc(-c2ccccc2N=Cc2c(C)[nH]n(-c3ccccc3)c2=O)c(=O)[nH]1 | 106.0 | 104.0 | 0.0 | 2.0 | -10.6 | x | x
Cc1ccccc1C1c2[nH]c3ccccc3c2C[C@H]2C(=O)N(C3CC3)CC(=O)N12 (some centres not stated) | 101.0 | 101.0 | 0.0 | 7.0 | 6.1 | x | x
O=C(NC1CCCc2ccccc21)c1cccc(S(=O)(=O)N2CCN(c3ccccc3)CC2)c1 (configuration not stated) | 96.0 | 98.0 | 2.0 | -3.0 | 0.1 | 0.9 | 127.5
C[C@H]1CN(S(=O)C(C)(C)C)[C@@H](CCO)/C1=C\CCO (some centres not stated) | x | x | x | x | -5.6 | x | x
COc1ccc(Cl)cc1NC(=S)NC(=O)c1ccco1 | x | x | 44.0* | x | -19.1 | x | x | GRK2 CP2=8.1;FAM quench CP2=100.0
O=C(NNc1ccccc1C(F)(F)F)c1sccc1Br | 89.0 | 91.0 | 99.0* | -25.0 | -4.3 | 0.8 | 94.6
Cc1ccc(/C=C/C(=O)NCCc2cccc(Cl)c2)o1 | 100.0 | 103.0 | 0.0 | 1.0 | 13.2 | x | x
